This is part of a sample that, as a whole, favours compounds with a hit. Of some 79,000 tested, about 15% had one in any assay. Unmarked numbers belong to inactive results. Active and inactive are the calls of the source. Rule as the data show it: active = growth inhibition above about 70%; inactive = the rest.
Assays:
[1] = NCI Yeast Anticancer Drug Screen. Data for the rad50 strain (AID 155);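 also: 0% = growth of vehicle-only cultures of the same strain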; conditions: S. cerevisiae rad50 strain growth inhibition; at 50.0 µM; stronger effect = higher value
Procedure, shortened: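 Cells are treated with compound, grown, and their growth is then scored against vehicle-only cultures of the same repair-deficient yeast strain.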

[2] = NCI Yeast Anticancer Drug Screen. Data for the mec2-1 strain (AID 157); conditions: S. cerevisiae mec2-1 strain, at 50.0 µM, stronger effect = higher value
Procedure, shortened: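 Strain: mec2-1 (DNA repair/cell cycle alteration). Compound exposure, then growth measured; inhibition expressed relative to vehicle.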

[3] = NCI Yeast Anticancer Drug Screen. Data for the sgs1 mgt1 strain (AID 161);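 also: 0% = growth of cultures given vehicle only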; conditions: S. cerevisiae sgs1 mgt1 strain, at 50.0 µM, stronger effect = higher value
Procedure, shortened: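 Read-out: growth inhibition vs vehicle controls. Cells: mutant yeast strain deficient in DNA damage repair.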

[4] = NCI Yeast Anticancer Drug Screen. Data for the cln2 rad14 strain (AID 165);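 also: 0% = growth equal to vehicle treated cultures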; conditions: S. cerevisiae cln2 rad14 strain, at 50.0 µM, stronger effect = higher value
Procedure, shortened: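 Compounds are applied to the cln2 rad14 yeast strain, and growth is then compared with that of vehicle-treated cultures to give inhibition.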

[5] = NCI Yeast Anticancer Drug Screen. Data for the bub3 strain (AID 167); conditions: S. cerevisiae bub3 mutant strain, at 50.0 µM, stronger effect = higher value
Procedure, shortened: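 Part of a panel of yeast mutants defective in DNA damage repair or cell cycle regulation. Each strain is grown with compound, and inhibition is calculated relative to solvent-treated cultures.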

[6] = NCI Yeast Anticancer Drug Screen. Data for the mlh1 rad18 strain (AID 175); conditions: S. cerevisiae mlh1 rad18 strain growth inhibition; at 50.0 µM; stronger effect = higher value
Procedure, shortened: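 Read-out is yeast growth inhibition, calculated against vehicle-only controls. The compound was applied to a strain engineered with DNA damage repair alterations.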

| SMILES | growth inhibition [1] | growth inhibition [2] | growth inhibition [3] | growth inhibition [4] | growth inhibition [5] | growth inhibition [6] |
| --- | --- | --- | --- | --- | --- | --- |
| Cc1ccc(-c2cc(-c3ccccc3)c(C#N)c(=O)[nH]2)cc1 | 16.1% | 9.4% | 12.6% | 8.55% | 3.8% | 25.6% |
| COc1cc(/C=C2\SC(=S)N(/C=C(/C#N)C(=O)c3ccc4ccccc4c3)C2=O)cc(OC)c1OC | 21.3% | 11.8% | 53.4% | 3.45% | 27.2% | 31.4% |
| CCCCC(CN(C)C)C(=O)/C=C/c1ccccc1 (stereo not given) | 23.2% | 2.9% | 32.9% | -0.7% | 17.4% | 27.8% |
| COc1ccccc1NC(=O)C1=C(C)NC(C)=C(C(=O)Nc2ccccc2OC)C1c1c(Cl)cccc1Cl | 15.6% | 3.75% | -11.8% | -6.05% | 0.2% | 26.6% |
| CCCCCCCCCCCC(=O)N(CCCCCCCCCCC(=O)O)CC(O)C(O)C(OC1OC(CO)C(O)C(O)C1O)C(O)CO (stereo not given) | 65.3% | 12.8% | 85.8% (active) | 32.2% | 86.3% (active) | 20.3% |
| CC(C)CN(CC(C)C)/N=C/c1cc([N+](=O)[O-])ccc1O | -11.7% | 9% | -4.9% | -3.65% | -12.9% | -14.8% |
| Cc1ccc(S(=O)(=O)NN=C2C(C)CC(C(C)(C)C)CC2C)cc1 (stereo not given) | -24.8% | 26% | -41.9% | 8.9% | 44.6% | -6% |
| Cc1cnc2cccc(C)c2c1Cl | -29.5% | 0.05% | 10.3% | -16.4% | 8.3% | -3.3% |
| N#C/C(=C\c1ccccn1)c1ccc(Cl)cc1 | 3.15% | 1.1% | 11.5% | -17.4% | 17.3% | 53.7% |
| c1ccc(C(c2ccc3c(c2)CCCC3)C(c2ccccc2)(c2ccccc2)c2ccccc2)cc1 (stereo not given) | -0.05% | -0.05% | 4.7% | 16.5% | -3.65% | 25.4% |
| CC(C)(C#N)CCCS(C)(=O)=O | -7.75% | -4.35% | -4% | -9.25% | -12.6% | -2.65% |
| CCC(C)(C)c1ccc(OCCOc2ccc(C(=O)O)cc2[N+](=O)[O-])cc1 | -4.1% | 12.2% | -3.9% | -17.6% | -6.6% | -20.1% |
| CCc1c(Cl)nc(N)nc1Nc1ccc(C)cc1 | -20.7% | -4.8% | -11.2% | -25% | 12% | -6.55% |
| C=CCCCC(C#N)c1ccc2c(c1)OCO2 (stereo not given) | -3.25% | -14.2% | -4.85% | -82% | -40.6% | -15.2% |
| C1CCN(/N=N/c2nn[nH]n2)CC1 | -2.3% | 6.55% | -2.8% | -23% | 3.9% | -0.7% |
| O=C(CN1C(=O)NC(c2ccccc2)(c2ccccc2)C1=O)NCCN1CCOCC1 | -1.65% | 3.9% | -5.95% | -1.6% | -0.1% | 26.1% |
| CC(/C=N\Nc1ccc([N+](=O)[O-])cc1)=N/N=C(N)N | 8.35% | -2.9% | 9.55% | -10.9% | 3.1% | 18.7% |
| CNC(=O)OCc1c(-c2ccccc2)c(-c2ccccc2)n(C)c1COC(=O)NC | 37.6% | 22.5% | 51.7% | 15.8% | 33.2% | 87.8% (active) |
| CN(C)c1ccc(Cc2c[nH]c3ccccc3c2=O)cc1 | 8.4% | 12.8% | 18.8% | 12.2% | 25.1% | 9.65% |
| C=CCNC(=S)Nc1ccc(OC(=O)NC(C)(C)C)cc1 | 2% | 29.4% | 26.4% | -16.8% | 25.3% | 0.1% |

| SMILES | growth inhibition [1] | growth inhibition [2] | growth inhibition [3] | growth inhibition [4] | growth inhibition [5] | growth inhibition [6] |
| --- | --- | --- | --- | --- | --- | --- |
| COc1nc(NCCO)nc(OC)n1 | 3.35% | -2.5% | -16.5% | -29.6% | 4.65% | -4.85% |
| Cc1nc(N)[nH]c(=O)c1CCCNC(=O)c1cccc([N+](=O)[O-])c1 | -1.55% | 2.65% | 11.4% | -4.7% | 30.5% | 18.6% |
| CCOC(=O)C1(C)OC1c1ccc([N+](=O)[O-])cc1 (stereo not given) | -16.3% | 5.45% | -4.5% | -15.6% | -9.85% | -9.85% |
| O=C(O)COc1cccc2ccccc12 | 5.25% | -18.6% | -0.7% | -24.6% | 1.75% | 14.7% |
| CC(=O)Oc1cc(Oc2c(OC(C)=O)cc(Oc3c(OC(C)=O)cc(OC(C)=O)c(OC(C)=O)c3OC(C)=O)cc2OC(C)=O)cc(OC(C)=O)c1OC(C)=O | 6.15% | 3.1% | 13.2% | 4.5% | 15.4% | 10.4% |
| CC(C)N(CC(c1ccccc1)C(C)(O)c1ccccc1)C(C)C (stereo not given) | -10.1% | 15.7% | -7.55% | 4.2% | 26.7% | -21.1% |
| OC1C2CCC(C2)C1CN1CCOCC1 (stereo not given) | -6% | -3.35% | -8.1% | 1.85% | 4.95% | 1.7% |
| Cc1ccc(OS(=O)(=O)NC(=O)NCc2ccco2)cc1 | 18.8% | 4.9% | 7.7% | 8.9% | 3.95% | 4.35% |
| CS(=O)CCNC(=O)NS(=O)(=O)c1ccc(Cl)cc1 (stereo not given) | -2% | -18.9% | -11.3% | -10.2% | 3.05% | -3.15% |
| Nc1ccc(C(=O)CC(N)C(=O)O)cc1O (stereo not given) | -9.7% | 21.4% | -6.9% | -17.9% | 6.95% | 11.3% |
| CCC1CC(O)c2ccccc2O1 (stereo not given) | -7.85% | -4.2% | -5.95% | 8.85% | -0.35% | -1.65% |
| Cc1cccc(C)c1NC(=S)N(CCC#N)Cc1ccccc1 | 6.8% | 1.45% | 1.9% | -4.55% | 12.3% | -11.1% |
| O=[N+]([O-])C1CC(O)C(O)CC1c1ccc2c(c1)OCO2 (stereo not given) | 11.1% | 7.25% | 1.7% | 3.05% | 1.95% | 3.7% |
| CO/C=C1/CCc2c(ccc3cc(OC)ccc23)C1=O | -1.5% | -8.75% | 10.5% | -0.8% | 3.2% | -6.55% |
| CN(CCc1ccccn1)C(=S)N/N=C/c1ccccn1 | 77% (active) | 83.8% (active) | 91% (active) | 89.7% (active) | 89.8% (active) | 91% (active) |
| Fc1cc(F)c2c(c1)Nc1cc(F)cc(F)c1S2 | 27.5% | 21.6% | 4.75% | -13.6% | 22.9% | 12.7% |
| Nc1[nH]c(=O)nc2snnc12 | 2.35% | -2.3% | 14.9% | 16.3% | 6.1% | -57.9% |
| CCCCCCCCCCCCOC(=O)NCCCl | -53% | -106% | -57% | -224% | -27.6% | -60.1% |
| COc1cc(-c2cc(=O)c3c(O)c(OC)c(OC)c(OC)c3o2)ccc1O | 23.4% | 10.2% | -14.8% | 28.4% | 13.1% | 14.9% |
| CC1=CC(=N/S(=O)(=O)c2ccccc2)/C2CC(C)=C(C)CC2/C1=N\S(=O)(=O)c1ccccc1 (stereo not given) | 82.6% (active) | 78.6% (active) | 93% (active) | 56.6% | 81.2% (active) | 85.3% (active) |

— PubChem BioAssay (NCI)
